# Measurements as given in PubChem BioAssay AID781 (Emory University Molecular Libraries Screening Center, 2007).
# About 1,600 (0.73%) of roughly 220,000 compounds were called active. The sample as a whole holds a higher share of actives than the screen did. A number with no mark means an inactive call.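 Rule for the calls: active = inhibition above about 70% (limit read from the data); inactive = the rest.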
# Target: 14-3-3 protein zeta/delta (Bos taurus) (UniProt P63103)
# Test: inhibitors of 14-3-3 zeta/Bad binding, primary screen, biochemical, TR-FRET, bovine 14-3-3 zeta (AID 781);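 note: 0% = full 14-3-3 plus peptide FRET controls and 100% = background without 14-3-3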
# Conditions: TR-FRET 14-3-3zeta/Dy647-pBad peptide displacement, 1 h; at 21.7 µM; active compounds read high
# Chain of 14-3-3 protein zeta/delta (Bos taurus) (P63103 whole entry, looked up): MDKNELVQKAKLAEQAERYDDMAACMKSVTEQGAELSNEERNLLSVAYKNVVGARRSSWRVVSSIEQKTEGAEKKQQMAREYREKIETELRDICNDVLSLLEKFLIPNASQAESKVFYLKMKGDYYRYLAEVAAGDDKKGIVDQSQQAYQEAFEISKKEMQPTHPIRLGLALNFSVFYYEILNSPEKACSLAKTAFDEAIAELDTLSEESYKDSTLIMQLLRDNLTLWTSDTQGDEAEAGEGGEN
row,SMILES,inhibition
1,O=C(Nc1ccccc1Cl)c1ccccc1S(=O)(=O)c1ccccc1[N+](=O)[O-],5.14%
2,Cc1cccc(C(=O)Nc2ccc3c(c2)C(=O)N(CC(C)C)C3=O)c1,-3.81%
3,COc1ccc(OCc2ccc(-c3nc4ccccc4c(=O)n3N)o2)cc1,-11.1%
4,CCC(Oc1ccccc1)C(=O)NCc1cccnc1 (stereo not given),-2.17%
5,O=C(Nc1ccc(Cl)cn1)c1cnn2cccnc12,81.6% (active)
6,C=CCn1c(N)c(S(=O)(=O)c2cccs2)c2nc3ccccc3nc21,-4.17%
7,COCCCNC(=S)N(Cc1ccccc1)Cc1ccc(F)cc1,-1.09%
8,COC(=O)COc1ccc(C2NC(=O)NC(C)=C2C(=O)NCc2ccccc2)cc1OC (stereo not given),-4.82%
9,O=C(c1ccco1)N1CCN(CCOc2ccccc2)CC1,-0.94%
10,S=c1[nH]nc(-c2ccccc2)n1/N=C/c1c[nH]c2ccccc12,-8.9%
11,CN(c1ccccc1)S(=O)(=O)c1cc(C(=O)Nc2nc3ccccc3[nH]2)ccc1Cl,1.7%
12,CCC1CO/C(=C(\C(=C(Cl)Cl)N2CCOCC2)[N+](=O)[O-])N1 (stereo not given),93.7% (active)
13,CCC(=O)c1ccc(OCC(=O)Nc2ccc3nc(C)sc3c2)cc1,4.78%
14,Cc1ccc(C)c(SCc2nc3sc(C(=O)O)c(C)c3c(=O)[nH]2)c1,0.11%
15,O=C(Nc1cccnc1)c1cc2cc(Br)ccc2oc1=O,82.5% (active)
16,Cc1oc2nc(SCC(=O)Nc3ccc(S(N)(=O)=O)cc3)nc(NC(=O)c3ccccc3)c2c1C,-6.33%
17,Fc1ccccc1COc1ccccc1CNCc1ccncc1,75.9% (active)
18,CCN(c1ccccc1)S(=O)(=O)c1ccc2[nH]c(=O)[nH]c2c1,-1.8%
19,COc1ccc(N2CCN(Cc3nnc(-c4ccccc4)o3)CC2)cc1,-10.5%
20,O=c1[nH]c(=S)[nH]c2[nH]c(=S)[nH]c12,73.3% (active)
21,COc1ccc(CC(=O)NCC(=O)N/N=C/c2cc(Br)ccc2OC)cc1,-0.33%
22,C[C@@H]1C[C@@H]2O[C@H]2/C=C\C=C\C(=O)Cc2c(Cl)c(O)cc(O)c2C(=O)O1,-2.99%
23,Cc1ccc(C(=O)/C=C/Nc2ccc(S(=O)(=O)Nc3onc(C)c3C)cc2)cc1,-24.4%
24,CN(C)CCN=c1cc(-c2ccccc2)oc2ccc(Cl)cc12,-12%

row,SMILES,inhibition
1,O=C(Nc1ccccc1)N1CCN(C(=O)Nc2ccccc2)CC1,-1.69%
2,O=c1cc(CO)oc(C(Nc2cccc(C(F)(F)F)c2)c2ccccn2)c1O (stereo not given),2.47%
3,Cc1ccc(-c2nc(SCC(=O)Nc3ccccc3OC(F)F)c3c(C)c(C(=O)O)sc3n2)cc1,80.4% (active)
4,NC(N)=N/N=C/c1ccc(Cl)c([N+](=O)[O-])c1,22.1%
5,O=C(NCc1cccs1)c1cc(-c2ccccn2)nc2ccc(Br)cc12,90.8% (active)
6,OC(c1ccccc1)C(CN1CCOCC1)c1ccccc1 (stereo not given),6.57%
7,CCN(c1ccccc1)S(=O)(=O)c1ccc(N)cc1,71.9% (active)
8,CCCN(CCC)S(=O)(=O)c1ccc(C(=O)N2CC3CCC(CC3)C2)cc1,-3.48%
9,COCc1c(N)c(C)nc(Cl)c1C#N,-17%
10,Cc1nc(SCC(=O)Nc2cc(C)on2)c2c(C)c(C)sc2n1,85.3% (active)
11,O=C(Oc1cccnc1)c1cc2ccccc2oc1=O,17.9%
12,O=C(NNc1cc(Cl)cc(Cl)c1)c1c(F)cccc1Cl,-1.3%
13,CCOc1ccc(C(=O)N(Cc2ccc(N(C)C)cc2)C2CCS(=O)(=O)C2)cc1 (stereo not given),-6.02%
14,c1ccc(C2CNCc3c2ccc2ccccc32)cc1 (stereo not given),-8.65%
15,Cc1cc(NC(=O)c2cnn3cccnc23)n(-c2ccccc2)n1,7.08%
16,COc1cc(/C=N\NC(=O)c2nonc2N)c(OC)cc1Br,71.1% [fluorescence artefact?] (active)
17,CC(=O)Nc1ccc(S(=O)(=O)NC2(C(F)(F)F)C(=O)NC(C)=C2C#N)cc1 (stereo not given),-3.08%
18,CCN(CC)CCNCC(=O)Nc1ccc(Oc2ccccc2)cc1,20.5%
19,Cc1ccnc(NS(=O)(=O)c2ccc(NC(=O)c3ccc(S(=O)(=O)N(C)C)cc3)cc2)n1,-9.02%
20,CC(Sc1nc2c([nH]c3ccccc32)c(=O)n1C)c1ccccc1 (stereo not given),98.1% (active)
21,Cc1ccc2cc(C#N)c(NCCNC(=S)NCCCN3CCOCC3)nc2c1,-9.87%
22,Brc1ccc2c(c1)[C@H]1OCC[C@H]1[C@@H](c1cccs1)N2,4.8%
23,COc1ccc(/C=C(\NC(=O)c2ccc(OCC(C)C)cc2)C(=O)OCc2ccco2)cc1,2.32%
24,COc1ccccc1/C=C/C=N/NC(=O)CN1CCN(Cc2ccccc2)CC1,-5.86%

row,SMILES,inhibition
1,c1ccc(-c2ccccc2OCCN2CCCCC2)cc1,40.5%
2,CCc1ccccc1NC(=O)CN(C)C(=O)COc1ccc(C)nc1[N+](=O)[O-],-17.4%
3,O=C(CSc1ccsc1[N+](=O)[O-])N1CCCCC1,-7.81%
4,Cc1ccc(OCC(=O)Nc2ccc(S(=O)(=O)Nc3ccccn3)cc2)cc1,-3.5%
5,CCOC(=O)CN(C(=O)COc1nc(C)cc(C)c1C#N)c1ccc(Cl)cc1,-3.15%
6,O=[N+]([O-])c1ccc(N=Cc2c(O)ccc3ccccc23)cc1,2.73%
7,Cc1ccc(NC(=O)c2nc[nH]c2C(=O)N[C@@H](CCCCNC(=O)OC(C)(C)C)C(=O)OC(C)(C)C)cc1,-8.93%
8,CN(C)S(=O)(=O)c1cccc(-c2nn(-c3ccccc3)cc2/C=C2\SC(=S)N(CC(=O)O)C2=O)c1,12%
9,Cc1ccc(OCC(=O)Nc2ccc(-c3nc4ncccc4o3)cc2)cc1,78.8% (active)
10,C/C=C(/C)C(=O)Nc1cccc(C2=NOC3(C2)C[C@@H](C(N)=O)N(C(=O)C2(C)CC2)C3)c1 (stereo not given in full),-2.68%
11,Cc1ccc2nc(SCc3cn4c(C)cc(C)nc4n3)[nH]c2c1,-0.6%
12,O=c1c(-c2ccccc2)coc2c(CN3CCOCC3)c(O)ccc12,81.7% (active)
13,CCOC(=O)C1CCN(C(=O)/C=C/c2cc(OC)c(OC)c(OC)c2)CC1,-11.5%
14,CCCCn1c(=S)[nH]c2ccccc2c1=O,10.7%
15,CCOC(=O)c1c(NC(=O)c2cccs2)sc(C)c1C,10.5%
16,CC(C)CNC(=O)COC(=O)/C=C/c1ccccc1[N+](=O)[O-],-3.85%
17,CC(=O)c1ccc(NC(=O)c2ccc3c(Cl)c4c(nc3c2)CCCC4)cc1,73.9% (active)
18,Brc1cccc(-c2nnc3n2CCC3)c1,-2.99%
19,COc1ccc(C(=O)N(Cc2ccc(N(C)C)cc2)C2CCS(=O)(=O)C2)cc1 (stereo not given),-0.9%
20,Cc1ccc(C(=O)OC(C)CN2CCOCC2)cc1 (stereo not given),-4.58%
21,COC(=O)c1c(C)oc(C)c1S(=O)(=O)Nc1ccc(C(C)C)cc1,3.11%
22,CCC(=O)Nc1ccc(S(=O)(=O)NCC2CCCO2)cc1 (stereo not given),-9.79%
23,NC(N)=N/N=C/c1ccc(OCc2ccc(Cl)cc2Cl)cc1,98.2% [fluorescence artefact?] (active)
24,Cc1nn(CC#N)c(=O)n1N(C)c1ncc(C(F)(F)F)cc1Cl,-20.5%

row,SMILES,inhibition
1,CC(C)OCCCNc1ncnc2c1[nH]c1ccc(F)cc12,-11%
2,CCCc1nc(-c2cc3cc(C)ccc3[nH]c2=O)no1,-0.29%
3,Oc1ccc2ccccc2c1C=Nc1ccccc1,4.91%
4,N/C(=N\OC(=O)COc1ccc([N+](=O)[O-])cc1)c1ccc(Br)cc1,2.68%
5,CCOC(=O)C1CCCCN1Cc1ccc(OC)c(OC)c1OC (stereo not given),79.9% (active)
6,Cc1ccc(S(=O)(=O)N(C)C)cc1NC(=O)c1n[nH]c(=O)c2ccccc12,1.22%
7,CCc1cc2c(NC3CCCC3)ncnc2s1,12.9%
8,N#Cc1ccc(C(=O)Nc2nc(-c3cccs3)c(C(=O)C(F)(F)F)s2)cc1,3.51%
9,COc1ccc(-c2csc(NC(=O)c3ccc(N4C(=O)CCC4=O)cc3)n2)cc1OC,-4.66%
10,OCCN(Cc1ccccc1)Cc1ccc(Cl)cc1,42.7%
11,Oc1c(Cl)cc(Cl)c(Cl)c1Cc1c(O)c(Cl)cc(Cl)c1Cl,82.8% (active)
12,O=C(NNC(=S)NC1CC2CCC1C2)c1ccc(Cl)cc1 (stereo not given),-16.9%
13,CCOC(=O)C1CCN(S(=O)(=O)c2cc(F)ccc2OC)CC1,-7.19%
14,Cc1ccc(N2C(=O)CC(N3CCSCC3)C2=O)c(C)c1 (stereo not given),0.9%
15,Cc1ccc2[nH]c3c(=O)n(Cc4ccccn4)cnc3c2c1,-4.28%
16,COc1cc(NC(=O)c2cncc(-c3ccc(C#N)cc3)c2)cc(C(=O)Nc2cccc(C(F)(F)F)c2)c1,23%
17,CNC(=S)NNC(=O)c1ccc(N(C)C)cc1,-0.72%
18,CN1C(=O)/C(=N/OC(=O)c2ccccc2Br)c2ccccc21,9.1%
19,Fc1ccc(N2CCN(Cc3cnc(Oc4ccc(Br)cc4)s3)CC2)cc1,-11.7%
20,O=C(Nc1ccc(Cl)cn1)c1ccc2c(c1)OCCO2,7.42%
21,S=c1[nH]nc(-c2ccco2)n1/N=C/c1ccccc1,-2.42%
22,COc1cc(OC)c(OC)cc1/C=N/Nc1ncnc2c1[nH]c1ccc(C)cc12,94.3% (active)
23,Cc1onc(-c2ccccc2)c1C(=O)N=C(N)c1ccc(Cl)cc1,-6.58%
